Shown is part of a subset that was picked to be rich in hits.
Tgondii IFNg: T. gondii growth inhibition under IFN-gamma | Toxoplasma gondii growth in IFN-gamma-treated host cells; stronger effect = lower value | activity change, negative = inhibition, % (concentration not given with the values) | 3.8% of 69,000 active | AID 1259416; in the data active = activity change below about -70%, passing the limit was not always enough;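 note: host cells are HeLa cells infected with Toxoplasma gondii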
Of the large screens only hits and unclear results are named; the others gave an inactive call; ! = not active in a repeat.

Cc1cccc(-c2nc(Cn3c(=O)c4c(C)cc(C)nc4n(C)c3=O)c(C)o2)c1	none
COCCOc1c(N)cccc1Cl	none
COc1cccc(C(=O)Nc2ccc(-c3nc(-c4ccc(C)cc4)co3)cc2)c1	none
NS(=O)(=O)c1ccc(NC(=O)CSc2ncn(-c3ccccc3)n2)cc1	none
CCOC(=O)N1CCC(N2CCC3(CCNCC3)C2)CC1	none
O=C(O)c1ccc2nc3c(nc2c1)-c1cccc2cccc-3c12	Tgondii IFNg -110
COCC1c2c(cnn2CC2CC2)CCN1C(=O)c1ccoc1C (stereo unspecified)	none
Cc1[nH][nH]c(=O)c1C1(C(C#N)C#N)C2CC3CC(C2)CC1C3 (stereo unspecified)	none
CCOc1cccc(OCCN2CCC(C(=O)NC)C2)c1 (stereo unspecified)	none
COCC(C)NCCc1csc(-c2ccncc2)n1 (stereo unspecified)	none
CCCC#Cc1ccc2c(c1)O[C@@H](CN(C)Cc1ccccn1)[C@H](C)CN([C@@H](C)CO)S2(=O)=O	none
O=C(Cn1ncc2c(N3CCCC3)ncnc21)Nc1ccc(OC(F)(F)F)cc1	none
CCOCCN1Cc2ncn(C)c2C(COCc2csc(C)n2)C1 (stereo unspecified)	none
CC(=O)N1CC2(CCN(C(=O)CCCN)CC2)CC1C(=O)O (stereo unspecified)	none
O=C(CCc1ccccc1)Nc1ccc(Cl)cn1	none
COc1ccc(-n2c(CC#N)nnc2SCc2c(C)c(C)c(C)c(C)c2C)cc1	Tgondii IFNg -89
COc1cc(C(=O)Oc2cc(C)cc(C)c2)cc(OC)c1OC	none
CC(=O)O[C@H]1CC[C@H]2[C@@H]3CCc4cc(O)ccc4[C@H]3CC[C@]12C	none
COc1ccccc1-c1cc(NC(=O)Cn2c(=O)cc(C)c3ccccc32)n(C)n1	none
O=C(NCCc1csc(-c2cccc(F)c2)n1)C(=O)Nc1ccccc1	none
CCOc1cccc(C2c3[nH]c4ccccc4c3CCN2C(=O)c2cc(OC)c(OC)c(OC)c2)c1 (stereo unspecified)	none
CCN1c2cc(C)ccc2-n2cccc2C12CCN(C(=O)NC(C)C(=O)OC)CC2 (stereo unspecified)	none
CCCCOc1cc(C(=O)OCCN(CC)CC)ccc1N	none
O=C(NCCc1csc(-c2ccc(F)cc2)n1)C(=O)Nc1ccc2c(c1)OCO2	none
O=c1c(O)c(-c2ccc(O)c(O)c2)oc2cc(O)cc(O)c12	Tgondii IFNg -78!
CC[C@H](C(=O)N1CCCC[C@H]1C(=O)O[C@H](CCc1ccc(OC)c(OC)c1)c1cccc(OCC(=O)NCCNC(=O)COc2cccc([C@@H](CCc3ccc(OC)c(OC)c3)OC(=O)[C@@H]3CCCCN3C(=O)[C@@H](CC)c3cc(OC)c(OC)c(OC)c3)c2)c1)c1cc(OC)c(OC)c(OC)c1	Tgondii IFNg -72
COc1ccccc1-n1cc(C(=O)NCc2cnc(C)cn2)cn1	none
CN(C)CCNC(=O)c1cc2cc(S(=O)(=O)N(C)C)ccc2n1Cc1ccncc1	none
CSc1ccc(C2c3[nH]c4ccccc4c3CCN2C(=O)c2ccc3c(c2)OCO3)cc1 (stereo unspecified)	none
O=CNC1CCCc2c1[nH]c1ccc(Cl)cc21 (stereo unspecified)	Tgondii IFNg -81
CCc1cc(C(F)(F)F)c2c(C3CCN(C(=O)c4cc(C(C)C)[nH]n4)CC3)noc2n1	Tgondii IFNg -76.4
Nc1nnc(SCc2nc3ccccc3[nH]2)s1	none
CCOC(=O)C1CCN(C(=O)CCNc2c(C)nc3cnccn23)CC1	none
Cc1nc(CN2CCC3(CCN(C(=O)c4cccn4C)C3)C2=O)cs1 (stereo unspecified)	none
COCCO[C@H]1CCN(CC2CC2)[C@@H]1Cc1cccnc1	none
COc1ccc(F)c(F)c1C(=O)c1cnc(NC2CCN(S(C)(=O)=O)CC2)nc1N	Tgondii IFNg -76
Cn1c(N2CC[C@H](O)C2)nc2cc(C(=O)N3CCC4(CCCO4)CC3)ccc21	none
O=Nc1c(-c2c(O)[nH]c3cc(Br)ccc23)[nH]c2ccccc12	Tgondii IFNg -92
CC(C)N(CCC(N)=O)S(=O)(=O)NCc1ccccc1	none
FC(F)(F)c1cccc(-c2nnc(C3c4ccccc4Oc4ccccc43)o2)c1	Tgondii IFNg -99
CC(=O)N1CCC2(CC1)CC(Oc1ccccc1)CO2 (stereo unspecified)	none
CCCN(C)C[C@@H]1Oc2cc(/C=C/c3ccccc3)ccc2S(=O)(=O)N([C@H](C)CO)C[C@@H]1C	none
Cc1[nH]c2ccc(CNC(=O)C(C)n3cc(Cl)cn3)cc2c1C (stereo unspecified)	none
CC(C)N1CCNC(=O)C1CC(=O)NCCc1cnc2ccccn12 (stereo unspecified)	none
COCCNC(=O)c1nc(-c2cccc(F)c2)n2c1CCCCC2	none
CN1C(=O)c2cc(NC(=O)Cc3cccs3)ccc2OC[C@H]2O[C@@H](CC(=O)NCCc3ccncc3)CC[C@@H]21	none
C[C@H]1[C@H](C)CC[C@]2(C(=O)O)CC[C@]3(C)C(=CCC4[C@@]5(C)C[C@@H](O)[C@H](O)[C@@](C)(CO)C5CC[C@]43C)[C@H]12 (stereo partly specified)	none
O=C(Nc1cccc(Cl)c1)N[C@H]1CC[C@H](CCn2cc(Cc3ccccc3)nn2)O[C@H]1CO	none
Cc1nc2ccc(C(=O)O)cc2nc1C	none
NC(=O)COc1cccc(CN2CCC3(CCNC(=O)CC3)CC2)c1	none
Cc1ccc(CN2CCC(CNC(=O)Cn3c4ccccc4c4cnn(C)c(=O)c43)C2)cc1 (stereo unspecified)	none
C[C@@H]1CN([C@H](C)CO)C(=O)Cc2cc(NC(=O)C3CCCCC3)ccc2O[C@H]1CN(C)Cc1ccc(Cl)c(Cl)c1	Tgondii IFNg -72
CC(=O)N1CCN(c2nc(C)cc(C)n2)CC1	none
CCOc1ccc(C(=O)C(C)=O)c(OCC)c1	none
Cc1cccc(-c2nc(CCNC(=O)c3cccc(Br)c3)cs2)c1	none
Cc1ccc(NC(=O)NC(=O)c2c(C)noc2-c2snnc2C)cc1	Tgondii IFNg -107
Cc1cc(F)ccc1NC(=O)Cn1c(=O)cc(C(=O)N2CCCCC2)c2ccccc21	none
CCCCN(CC#Cc1ccccc1)C(=O)c1occc1C	none
COc1ccc(C(=O)N2CCCC(O)(CN(C)C)C2)c(OC)n1 (stereo unspecified)	none
Cc1oc(-c2ccc(C(=O)NC3CCS(=O)(=O)C3)cc2)nc1CN1CCN(c2ccccc2)CC1 (stereo unspecified)	none
COc1ccc(C(N)CC(=O)N2CCC(O)(c3ccc(C)cn3)CC2)cc1OC (stereo unspecified)	none
Cc1cccc(NC(=O)C(c2ccccc2)c2ccccc2)c1C	none
O=C(NCCc1csc(-c2ccc(F)cc2)n1)c1ccc(Br)cc1	Tgondii IFNg -79
O=C(Cn1ncc2c(N3CCCCCC3)ncnc21)NCc1ccc(Br)cc1	Tgondii IFNg -93
COc1cccc(F)c1C(=O)N1CCC(Cc2cccc(C(=O)O)c2)CC1	none
Cc1cccc(NC(=O)COc2nc(C)nc3ccccc23)c1	none
COc1cccc(NC(=O)CN2C(=O)CCc3cc(S(=O)(=O)N4CCC(C)CC4)ccc32)c1	none
CC(C)N1CCO[C@H]2CN(C(=O)c3cnccn3)C[C@@H]21	none
CN1CCN(C2CCN(C(=O)Nc3cc(Oc4ccc(NC(=O)C5(C(=O)Nc6ccc(F)cc6)CC5)c(F)c4)ccn3)CC2)CC1	none
Cc1ccc(C)c(-c2coc(-c3ccc(NC(=O)c4ccccc4)cc3)n2)c1	none
COc1ccc(-n2c(=O)c(C(=O)NCc3ccc4c(c3)OCO4)c(O)c3cccnc32)cc1	none
Nc1cc(-c2cn[nH]c2C2CCCN(CCOCc3ccccc3)C2)ccn1 (stereo unspecified)	none
CN1CC(=O)N(c2cccc(F)c2)CC12CCN(C(=O)c1cccs1)C2 (stereo unspecified)	none
CCN(CC)c1ccc(NC(=S)NC(=O)c2ccc(OC)cc2)cc1	none
COc1cc(NC(=O)c2c(O)c3cccnc3n(-c3ccccc3)c2=O)cc(OC)c1	none
CNc1nc(C2CCN(C(=O)c3c(C(C)C)noc3C)CC2)nc2c1CN(C(C)=O)CC2	none
Cc1cc(C(F)(F)F)n2nc(C3CCCN(C(=O)c4cc5c(s4)CCCC5)C3)cc2n1 (stereo unspecified)	Tgondii IFNg -104
Nc1nnc(-c2cccc(Cl)c2Cl)c(N)n1	none

High-throughput results deposited in PubChem by Broad Institute.
